# Data taken from the supplement of paper PMC12819154, “High-throughput peptide-centric local stability assay extends protein–ligand identification to membrane proteins, tissues and bacteria” (Nature Structural & Molecular Biology, 2025).
# Target: T1, UniProt P0AES0
# T1 sequence (whole entry): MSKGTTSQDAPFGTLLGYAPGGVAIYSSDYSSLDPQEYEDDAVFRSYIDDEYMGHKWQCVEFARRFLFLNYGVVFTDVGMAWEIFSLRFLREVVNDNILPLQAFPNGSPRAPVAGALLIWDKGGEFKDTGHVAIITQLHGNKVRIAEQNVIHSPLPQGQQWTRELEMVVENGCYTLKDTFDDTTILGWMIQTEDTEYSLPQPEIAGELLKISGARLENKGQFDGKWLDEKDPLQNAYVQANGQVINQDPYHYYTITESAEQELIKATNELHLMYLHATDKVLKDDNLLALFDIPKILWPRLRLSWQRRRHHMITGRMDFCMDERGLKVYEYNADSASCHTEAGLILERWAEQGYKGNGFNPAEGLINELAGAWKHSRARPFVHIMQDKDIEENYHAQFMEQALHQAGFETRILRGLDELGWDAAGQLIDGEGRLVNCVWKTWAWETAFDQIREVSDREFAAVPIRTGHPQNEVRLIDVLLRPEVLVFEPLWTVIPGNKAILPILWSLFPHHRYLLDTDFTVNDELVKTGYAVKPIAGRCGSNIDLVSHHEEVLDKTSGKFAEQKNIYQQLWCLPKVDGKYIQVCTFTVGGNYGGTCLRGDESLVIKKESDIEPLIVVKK
# Assay: log2 fold change of tryptic peptide abundance, ligand vs vehicle (limited proteolysis) (log2 ratio); higher = more trypsin-susceptible (destabilized)
# Conditions: peptide sequence: TGYAVKPIAGR; peptide start residue: 528; ligand concentration: 5 mM; sample: E. coli desalted lysate; replicate design: treated before aliquoting
# Description: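 HT-PELSA: desalted E. coli K-12 BW25113 lysate (with 12 mM MgCl2) incubated with 5 mM ATP (pH 7) or water for 30 min at 25 C, then a 4 min trypsin pulse at 22 C. Peptides were quantified by DIA-MS (4 replicates). Value is the peptide log2 fold change (treated/control); negative = stabilized. Scale: negative = ligand-stabilized region.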
# 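Note: lysate desalted by size exclusion to strip endogenous ATP, peptide intensities built from DIA-NN precursor signals, and peptides missing any value discarded before comparison.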
row,Compound,log2 fold change
1,Nc1ncnc2c1ncn2[C@@H]1O[C@H](COP(=O)(O)OP(=O)(O)OP(=O)(O)O)[C@@H](O)[C@H]1O [adenosine 5'-triphosphate],-1.49
